Compound activity (PubChem)
PglD DTNB: C. jejuni PglD acetyltransferase inhibitors, primary screen, biochemical, DTNB colorimetric, single point; purified PglD enzyme, DTNB colorimetric CoA detection; inhibition, % at 12.5 µM; 360,000 compounds, 0.098% hits; in the data active = inhibition above about 16%, passing the limit was not always enough; inconclusive = no clear call, values can overlap the other calls
NSD2 inh: NSD2 histone methyltransferase inhibitors, primary screen, biochemical, AlphaScreen, single concentration, set 2 | AID 743445, 2014 | inhibition, % at 12.5 µM | NSD2 peptide methylation, 120 min | 310,000 compounds, 0.54% hits; in the data active = inhibition above about 50%
F508del corr: F508del CFTR correction, initial screen, CFBE line, single point; CFBE cells, YFP halide quenching; stimulated with forskolin plus potentiator P3; % fluorescence drop versus neutral controls; activity (quench increase), % at 7.58 µM; 350,000 compounds, 0.36% hits; AID 720511, 2013;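 active = mean added fluorescence quench of at least 8% versus neutral control, with both replicates also reaching 8%; inconclusive = only one of the mean or replicate conditions met; inactive = mean below 8% and not both replicates reaching 8%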;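 note: cells transiently co-express mutant CFTR-F508del with the halide-sensitive YFP; corrector assay measuring rescue of mutant channel to the surface after 24 h compound exposure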
Env fusion inh: inhibitors of HIV-1 Env-driven cell-cell fusion, primary screen, HeLa-JRFL effector, CEM21 target cells, luciferase; inhibition, % at 12.3 µM; 360,000 compounds, 1.1% hits;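 active = mean replicate inhibition score of at least 50 and every replicate individually at or above 50; inconclusive = only one of the two criteria met; inactive = mean below 50 and not all replicates reaching 50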;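 note: 0% = plate neutral controls and 100% = maraviroc near 300 nM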
ALR inh: inhibitors of human ALR sulfhydryl oxidase, primary screen, biochemical, H2O2 detection, HRP-luminol luminescence, single point | FAD-linked sulfhydryl oxidase ALR (Homo sapiens), P55789 | purified ALR, DTT oxidation | inhibition, % (no concentration beside the values) | 290,000 compounds, 3.8% hits | AID 485317, 2010;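 active = mean replicate inhibition above about 79%, with every replicate also reaching it, limit read from the data; inconclusive = only one of the two criteria met; inactive = mean below limit and not every replicate reaching it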
Target sequence (P55789 whole entry, looked up): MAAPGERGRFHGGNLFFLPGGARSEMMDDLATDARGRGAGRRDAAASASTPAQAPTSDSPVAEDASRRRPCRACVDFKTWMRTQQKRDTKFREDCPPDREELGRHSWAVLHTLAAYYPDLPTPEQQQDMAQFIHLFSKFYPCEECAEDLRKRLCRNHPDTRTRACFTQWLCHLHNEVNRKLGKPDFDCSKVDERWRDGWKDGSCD
Casp6 inh: human caspase-6 inhibitors, primary screen, biochemical, VEID-R110 fluorescence, single point, set 2 | AID 686996, 2013 | purified caspase-6, Z-VEID-R110 cleavage fluorescence | P55212 | inhibition, % at 12.5 µM | 350,000 compounds, 0.53% hits;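 active = mean inhibition across replicates at least about 35%, with every replicate also reaching that limit, limit read from the data; inconclusive = only one of the two criteria met; inactive = neither criterion met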;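 note: 0% = median of neutral control wells and 100% = no fluorescence left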
Target sequence (P55212 24-179 limits assumed): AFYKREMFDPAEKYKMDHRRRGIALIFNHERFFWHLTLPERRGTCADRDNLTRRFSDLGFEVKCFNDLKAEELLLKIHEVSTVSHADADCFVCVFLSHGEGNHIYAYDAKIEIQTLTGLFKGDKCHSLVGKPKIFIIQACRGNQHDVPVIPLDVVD
Target sequence (P55212 194-293 limits assumed): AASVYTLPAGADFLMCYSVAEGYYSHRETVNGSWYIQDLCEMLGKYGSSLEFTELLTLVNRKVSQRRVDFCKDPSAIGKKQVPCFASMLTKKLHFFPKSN
* hit, by the source's call; [ ] = remark or other dose. Sampled rows, rich in hits. Any-hit rate of the full collection: about 4.1%.

How did N#Cc1cccc(-c2ccc([C@H]3[C@H]4CN(C(=O)Cc5ccncc5)CCCCN4[C@H]3CO)cc2)c1 do in these assays?
PglD DTNB: 0.3; F508del corr: 0.6; Casp6 inh: 3.1

How did O=C(Cc1ccccc1)N1CCCCN2[C@H](CO)[C@@H](c3ccc(C#Cc4ccccc4)cc3)[C@@H]2C1 do in these assays?
PglD DTNB: 5.1; F508del corr: 3.2; Casp6 inh: 0.8

Results for Cc1cccc(S(=O)(=O)N2[C@@H]3c4ccc(-c5ccccc5)c(=O)n4C[C@H]2[C@H](CO)[C@H]3C(=O)O)c1 ?
PglD DTNB: 6.4; F508del corr: -2.8; Casp6 inh: -0.7

What do the screens show for `COC(=O)[C@@H]1[C@@H](CO)[C@@H]2Cn3c(ccc(/C=C/c4ccccc4)c3=O)[C@H]1N2C(=O)C1CC1`?
PglD DTNB: -2.7; Casp6 inh: 0.2

Results for O=C(Cc1ccccc1)N1CCCCN2[C@H](CO)[C@@H](c3ccc(C#Cc4ccccc4)cc3)[C@H]2C1 ?
PglD DTNB: -3.7; F508del corr: 0.5; Casp6 inh: 54.1*

Results for O=C(c1ccccc1)C(CN1CCCC1)c1ccccc1 (centres undefined) ?
NSD2 inh: 2.1; Env fusion inh: -43.5; ALR inh: 97.2*

How did Cc1ccc2c(c1)CNc1ccccc1O2 do in these assays?
PglD DTNB: -1.9; NSD2 inh: 1.2; ALR inh: 88.2*

Results for CCOC(=O)[C@@H]1[C@@H]2NC(=S)N(C)[C@@]1(C)Oc1ccccc12 ?
PglD DTNB: -3.0; F508del corr: 1.2; Env fusion inh: -22.0[16.7 µM]; Casp6 inh: 1.1

Results for CN(C)c1ccc(/C=C/[N+](=O)[O-])cc1 ?
NSD2 inh: 1.8; Env fusion inh: -25.2; ALR inh: 97.6*; Casp6 inh: 2.4

Results for CC12CCC(O)CC1CCC1C2CCC2(C)C(C3=CC(=O)OC3)C(O)CC12O (centres undefined) ?
NSD2 inh: -0.8; F508del corr: 2.4; Env fusion inh: 73.6*; Casp6 inh: -1.3

Results for CCN1[C@@H]2Cn3c(ccc(-c4cccc(C(=O)N(C)C)c4)c3=O)[C@H]1[C@@H](C(=O)OC)[C@@H]2CO ?
PglD DTNB: 1.7; F508del corr: 4.5; Casp6 inh: 0.2

What do the screens show for `Cc1cccc(NC(=O)CSc2nnc([C@@H](N)Cc3c[nH]c4ccccc34)o2)c1C`?
PglD DTNB: 0.7; NSD2 inh: 4.9; Env fusion inh: 55.2*; ALR inh: 47.9

What do the screens show for `CC=Cc1ccc2n(c1=O)C[C@H]1[C@H](CO)[C@@H](C(=O)OC)[C@@H]2N1C(=O)CC1CC1` (mixture of isomers)?
PglD DTNB: 0.1; F508del corr: 2.8; Casp6 inh: -2.1

Results for O=C1NC(=O)C(=Cc2c(Cl)cccc2Cl)C(=O)N1 ?
NSD2 inh: 5.4; F508del corr: 8.7*; Env fusion inh: -15.0; Casp6 inh: 18.0

What do the screens show for `COC(=O)[C@H]1[C@H](CO)[C@H]2Cn3c(ccc(-c4ccccc4)c3=O)[C@@H]1N2C(=O)c1ccccc1F`?
PglD DTNB: 2.4; F508del corr: -1.1

How did C=Cc1cc(OC)c2c(c1)c(=O)oc1c2cc(OC)c2c(O)ccc(C3OC(C)C(O)C(C)(O)C3O)c21 (centres undefined) do in these assays?
F508del corr: 17.7*; Env fusion inh: 47.2; Casp6 inh: 52.5*

What do the screens show for `O=C1NC(=S)N(C2CC2)C(=O)/C1=C/c1ccc2c(c1)CCN2CCCCl`?
PglD DTNB: -3.3; NSD2 inh: 19.0; Env fusion inh: -3.7; ALR inh: 97.9*

Results for CC1=CC(C)CC(C)OC(=O)CC(c2ccc(O)cc2)NC(=O)C(Cc2c(Br)[nH]c3ccccc23)N(C)C(=O)C(C)NC(=O)C(C)C1 (centres undefined) ?
NSD2 inh: -0.9; F508del corr: -2.0; Env fusion inh: 81.3*; Casp6 inh: -2.7

Results for CCOc1cc(CNCCc2c[nH]c3ccccc23)cc(Cl)c1OC ?
NSD2 inh: 9.1; F508del corr: 1.8; Env fusion inh: 68.0*; ALR inh: 2.5; Casp6 inh: -6.2

Results for COC1C(O)C(C)OC(OC2CCC3(C)C(CCC4C3C(O)CC3(C)C(C5=CC(=O)OC5)CCC43O)C2)C1O (centres undefined) ?
NSD2 inh: -1.0; F508del corr: -1.4; Env fusion inh: 86.2*; Casp6 inh: 0.9

Results for CC12CCC(O)CC1CCC1C2CCC2(C)C(C3=CC(=O)OC3)CCC12O (centres undefined) ?
NSD2 inh: -1.4; F508del corr: 0.3; Env fusion inh: 86.6*; Casp6 inh: -1.4

Results for Nc1c(C(=O)NCC2CCCO2)c2nc3ccccc3nc2n1Cc1ccco1 (centres undefined) ?
PglD DTNB: 9.0; NSD2 inh: -9.0; F508del corr: 0.9; Env fusion inh: 4.9; ALR inh: 4.1; Casp6 inh: 3.5

Results for C[C@]12CC[C@H](O)C[C@H]1CC[C@@H]1[C@@H]2CC[C@]2(C)[C@@H](C3=CC(=O)OC3)CC[C@]12O ?
PglD DTNB: 3.0; F508del corr: -1.4; Env fusion inh: inconclusive; ALR inh: -7.4

What do the screens show for `CCN1C(=O)/C(=C/c2ccc3c(c2)CCN3CCCCl)C(=O)NC1=S`?
PglD DTNB: -1.3; NSD2 inh: 11.9; Env fusion inh: -59.7; ALR inh: 98.1*; Casp6 inh: 17.1

What do the screens show for `Clc1ccccc1NC1=NCCCS1`?
PglD DTNB: 0.8; NSD2 inh: 0.1; F508del corr: -0.6; Env fusion inh: 14.7; ALR inh: 2.0; Casp6 inh: 4.3

Results for CN1/C(=C\C=C2C(=O)NC(=O)NC2=O)C(C)(C)c2ccccc21 ?
NSD2 inh: 37.8; F508del corr: inconclusive; Env fusion inh: 40.0; ALR inh: 29.9; Casp6 inh: -8.0

How did COc1ccc(CC2=NCCc3cc(OC)c(OC)cc32)cc1OC do in these assays?
PglD DTNB: -0.2; F508del corr: 2.1; Env fusion inh: 0.6

What do the screens show for `C=CCN1C(=O)/C(=C/c2ccc(Br)s2)C(=O)NC1=S`?
PglD DTNB: 3.0; NSD2 inh: 23.4; F508del corr: -1.3; Env fusion inh: 7.4; ALR inh: 7.9; Casp6 inh: 52.6*

How did C=CCN1C(=O)/C(=C/c2ccc3c(c2)CCCN3CCC)C(=O)NC1=S do in these assays?
PglD DTNB: 1.2; NSD2 inh: 26.9; ALR inh: 99.1*

Results for CCSc1nnc([C@@H](N)Cc2c[nH]c3ccccc23)o1 ?
PglD DTNB: -0.2; NSD2 inh: 0.4; Env fusion inh: -28.4; ALR inh: -10.2
